Out of some 31,000 sequences screened, about 1,400 (4.5%) were called active. Shown is part of a subset that was picked to be rich in actives. A number with no mark means an inactive call.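 Rule for the calls: active = median seed-adjusted z-score above 1 or below -1; inactive = the rest.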
Experiment: Novel Modifiers of Survival Motor Neuron (SMN) Protein: Gene Identification via Genome-wide siRNA Screen;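 note: luminescence tracks full-length SMN protein made from the SMN2 reporter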
Conditions: HEK293T SMN2-luciferase reporter, siRNA knockdown, 72 h; actives lie on both sides
Outline: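 Steps: spot 1 pmol siRNA, add Lipofectamine RNAiMax in serum-free DMEM, seed HEK293T SMN2–luciferase reporter cells; incubate 72 h at 37 °C; add ONE-Glo; normalize luminescence to control siRNA, log10, MAD. Candidates: |MAD| > 1.0.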

Sequence	median seed-adjusted z-score
CUGUACAACGUCAACCUCATT against SCNN1D	-1.8 (active)
GCACUAAUCUGCAAACUGUTT against SPTB	0.153
GCAGUGAUCAUAAUUCUCATT against SLC7A1	0.445
GCAGAGAUUUCCAAGAAAATT against GPR32	-1.2 (active)
GAAACAAACUUAUAGUGAUTT against WBP5	0.452
AAAUCAAGAUUCUUACUGATT against TPM3	0.111
GCAGUUUCAGGGUAUGAAATT against LGMN	0.391
GGCUUGGAUCAAUCUAAGATT against HNRNPL	1.04 (active)
CAGCCUUAAUGGACACGAATT against MFGE8	0.0367
ACGGCAAGGUGUUCGAUGUTT against PGRMC1	0.124
AGAUUAAGAUGUUCUACGATT against ADI1	0.0593
CUCUGGAUUUUGAUAGUUUTT against PPARGC1A	-0.0953
AGACGACGGCGAUGAGGAATT against RALY	0
GAGCAGAACCGCAUCAUAUTT against UCN	-0.472
CCCAGGAACUGCUAACGAATT against SETMAR	0.191
AGGAAGAAUUUAAUCCUGATT against CYP26A1	0.0569
GGUACAUCGCGAUAUCAAATT against YSK4	-0.181
GGAGUUAUAUUUAGUGAUATT against ABCA10	-0.104
CCAACAUACUAGUCAAUAATT against EFTUD1	-1.39 (active)
GAUUAACCAAGGUUGAGAATT against CNGA1	-1.08 (active)
CCAGCGCAACAAAGGAAAATT against HMX1	1.3 (active)
GGAUGGACUUUAUCCAGCATT against TM7SF4	0.0246

Sequence	median seed-adjusted z-score
ACCCAACUCUUACUCUUAATT against RNF7	-1.18 (active)
GGCACUCAGCGCAAGAAGATT against TIGD5	0
CCAACAUCUGGAACGAAUATT against KCNT2	0.449
CGAAGUGAGUGAUAACAGUTT against RNF157	0.0197
GGAUAAACCUAUGCAUACATT against CCNF	-0.435
CAUACUUUUUGGAUAGACATT against MTX1	-0.159
GCACUUUUCGAGGAGGAGATT against SLC12A7	-0.0309
CAUUCGGAGAAGUCGCAAATT against DDX59	-0.859
UCGAUAUUCUAAGAUCACATT against UBE2D3	1.62 (active)
CAUUGGGCCUAGAAAUUCATT against CNKSR1	0.217
GCAGAGUCAUGACCAGGGATT against CHST6	0.372
GAAGAGUUACUACAGUAAATT against MYT1	-0.292
CAACCACCCUCACAUCAUUTT against NUAK2	-0.0601
GCAGCCUUGUCAUCGACAATT against PDLIM1	-0.189
UGAUUUACCUGAGCUGUAATT against GSTT2	0.0298
UGACAGUGACGGAUGCUAATT against OPLAH	-0.233
GCUUUUCUCUUACAAUUCATT against ZNF557	-0.197
GCUCAGUAUUUAAACAUCATT against COL9A2	0.0208
GGUCCAAGCUGAUUACCCUTT against UNC13A	-2.1 (active)
GAAGGAGAAUGGUAUCACUTT against GPATCH4	-0.519
GAGAAGAACUCGUACCUCUTT against ZNF783	0.284
GGAACAAGUAUUUAGGAAATT against CAPSL	-0.168

Sequence	median seed-adjusted z-score
GGAACACCUUUAGUCAUGATT against ZNF790	0.245
GGGAUGUAAUAACAGCAUUTT against GDE1	-0.256
CGAUGUUGGUUAUGAGAGATT against ACTR3	-0.7
GCCUUUCAGCAUGCGGUUATT against GDPD1	0.527
GGAUGAGAAGAGACGUAGATT against DNMT1	0.185
GGAUUAUGAGUACCGAGAATT against MAP3K14	-0.0609
GGGUCACACUAUUUCGUGUTT against ARIH1	-0.443
CAAUAAGGCUCAUGCACAATT against GNAQ	-1.23 (active)
GAGCAGUACAGAACAGGAATT against HAAO	0.214
UCCCUUACAUGUCACCAAATT against ZMIZ2	-0.27
CAGUUGCAACUCUUCGUGATT against ALB	-0.153
CCAGCAUGGUUACUACGAATT against TRAIP	-0.018
GGACGACCACGGCUACAUUTT against CRYAA	-1.03 (active)
GGAGAUUCAUUCUAACCAUTT against ADAMTS19	-0.39
GAAAGACUUGUUUAUAUUATT against ADRB1	1.06 (active)
GGCCGCUGCUUGUUUGUCATT against SLC13A3	0.0434
GCUGAUCUAUCACAAACCATT against SERPINA2	0.285
CGGGAGAAGUCCUACCUGUTT against KIF19	0.342
GGAACAGCUUAAGAUUGAATT against GNG3	-0.186
GCAUUUUCCGCCUACCACATT against POLM	-1.55 (active)
GUGCUAAAUUUAGCUCAAATT against IL2	0.0694
GCUCAGUUCUCGUCAAGGATT against ARIH2	0.0449

Sequence	median seed-adjusted z-score
CAAUGAAUUUUUCCGAAGATT against ITGA10	0.378
CCACCCUACUAUGCGCACATT against GJA3	0.833
CCACUACCCUGAGAACUUUTT against TOP3B	-1.11 (active)
GCCUCAUACCAUUCCAUAUTT against MEP1B	1.46 (active)
UCACGGCUCUGUUGAAUGUTT against DUSP4	-0.176
CCAGUUUAUUGGAAACCGATT against NOP56	0.307
GAAUGACCCUGUACCCUAUTT against TAF2	-0.243
CGAUUAGAAAUCAACAUGATT against MLKL	0
GCAUUAACCCAAUUGCUCUTT against EDNRB	0.119
GGAUUCCCUUCAAGAUAUATT against NUCB2	0.45
GAACGGGUAUGUGGAGAUATT against INHBA	0.361
GCGGCAAGGGUUUCAAGCATT against FIZ1	0.154
GAUAUAUCCGAAACCAGUATT against PDGFD	0.366
GGAACAUUUUUGACGGAUUTT against SCN8A	0
AAACAUUAUUUACCAUUCATT against ZNF439	-0.26
GUCCUUAUCUUUGCAAAUATT against ARL5B	-0.506
CCUUGAUAGUGGUCGGGAATT against OSBPL3	0.0159
GACGGAAAGACUUACGUUATT against EIF2AK2	0.419
CUUUAAGACUCAUAACGAATT against GTF2E2	-1.32 (active)
CCUCUAACGUACCAUCUAATT against OLAH	-0.44
CAAUGGUACCUAUGACUAUTT against ALG3	-0.446
GUCUCGCUGUGAUAGAUCATT against ELN	-0.149

Sequence	median seed-adjusted z-score
CCUUAGAUCUCGCGAAGAATT against DCT	-0.184
CGAAUGCAUCAGAUCAACATT against UBA2	0.694
GGAAUGAUACCAUACCGAATT against NUP93	1.01 (active)
GGAAAAACCAACCAAGUUATT against RUFY1	0.119
CAUACGAGGUAUUAUCAAATT against DNAJB7	0.684
GUGACGGCUUUAGACCUGATT against PRTFDC1	0.493
CAAUCGUCAUAAUGUCUAUTT against A2M	-1.96 (active)
CCCUUUUACUAUUCAGCGATT against PPP4R2	0.211
GGACUUCUGAAAAUUCGCATT against EP400	1.83 (active)
CAGUGUUAGUGGAUUCAGATT against TMEM87B	-0.51
GAACAGUGUUUGUCAGCAUTT against ASAH2	0.615
GGCACUCCAUGCUCACUGUTT against AGPAT1	-1.38 (active)
GUCUUUAGCUGACCUGAAUTT against DMD	-0.626
GACCAGCAAUGCCUACGUATT against FLRT1	-0.00451
AGAUCAUGACUUGUGCUGATT against SEZ6L2	-0.331
CACCAUCUCCGGGAACAGATT against FUT1	0.000845
GGCUUCACCUAAAAACGUATT against BRCA2	0
GGUUACAAGCGGUUUGGUATT against COLEC12	-1.04 (active)
GCAUCAACAGUAAUGAGAATT against KRT39	0.161
AGAGCUCACUCGUCCCAAUTT against CXCL16	0.201
